IL1B secr inh: qHTS for Inhibitors of Inflammasome Signaling: IL-1-beta AlphaLISA Primary Screen; activity change, % at 57.5 µM; AID 743279, 2014; hit rate 4.7% among 360,000; THP-1 LPS/ATP IL-1B secretion, AlphaLISA, 16 h; stronger effect = lower value; in the data active means activity change below about -50%; inconclusive means mostly about -30% to -49%
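Secreted IL-1B measured by AlphaLISA bead assay after 16 h compound exposure of THP-1 cells; compounds (final up to 57.5 uM) added 1 h before LPS (250 ng/mL) and ATP (1.25 mM) stimulation; lower signal means less secretion.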
DT40 TDP1 no CPT: qHTS for Inhibitors of human tyrosyl-DNA phosphodiesterase 1 (TDP1): qHTS in cells in absence of CPT. DT40 Tdp1-/- hTDP1 cells, no CPT, ATP luminescence, 48 h. Potency, µM (titrated, usually from 46.2 µM), for inactives: top-dose activity change, negative = growth inhibition, hits mostly inhibitors. hit rate 15% among 420,000. AID 686978, 2013; further: potency means the concentration at half of the fitted maximal effect; nearly all actives have a fitted effect of over 55% in size
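Compound effects on proliferation are scored in DT40 Tdp1-/-;hTDP1 cells in the absence of CPT. ATP levels (CellTiter-Glo luminescence) are recorded after a ≥48 hr, 37 °C incubation.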
VP16 counter: VP16 counterscreen qHTS for inhibitors of ROR gamma transcriptional activity. Drosophila S2 Gal4-VP16 UAS-luciferase, luminescence, 20 h. Potency, µM (highest dose often 53.6 µM), for inactives: top-dose activity, negative = inhibition, most hits filed as inhibitors. hit rate 3.5% among 310,000;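 further: Gal4-VP16 expression switched on by copper sulfate through the metallothionein promoter; potency means the concentration at half of the fitted maximal effect; nearly all actives have a fitted effect of over 50% in size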
RORgamma inh: qHTS for inhibitors of ROR gamma transcriptional activity | hit rate 5.4% among 310,000 | Drosophila S2 Gal4-RORgamma UAS-luciferase reporter, 20 h | Nuclear receptor ROR-gamma (Mus musculus), P51450 | Potency, µM (highest dose often 53.6 µM), without a hit: top-dose activity change, negative = inhibition, most hits filed as inhibitors; further: potency means the concentration at half of the fitted maximal effect; nearly all actives have a fitted effect of over 60% in size
Target sequence (P51450 whole entry, looked up, the tested form may be a part): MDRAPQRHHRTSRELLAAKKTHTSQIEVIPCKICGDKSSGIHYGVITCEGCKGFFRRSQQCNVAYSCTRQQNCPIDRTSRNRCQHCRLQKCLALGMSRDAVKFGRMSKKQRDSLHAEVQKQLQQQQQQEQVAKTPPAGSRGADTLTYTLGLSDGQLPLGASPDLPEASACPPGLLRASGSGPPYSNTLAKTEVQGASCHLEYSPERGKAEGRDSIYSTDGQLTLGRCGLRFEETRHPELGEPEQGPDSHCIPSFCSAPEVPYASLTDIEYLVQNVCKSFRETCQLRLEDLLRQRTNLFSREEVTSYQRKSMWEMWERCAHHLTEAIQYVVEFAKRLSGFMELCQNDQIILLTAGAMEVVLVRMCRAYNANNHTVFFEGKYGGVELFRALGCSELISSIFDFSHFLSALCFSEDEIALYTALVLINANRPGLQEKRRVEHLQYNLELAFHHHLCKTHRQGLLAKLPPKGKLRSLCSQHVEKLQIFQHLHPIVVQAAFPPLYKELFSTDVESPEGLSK
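Read-out: Photinus luciferase luminescence; inhibitors lower reporter signal. Insect Schneider cells with Gal4-ROR gamma fusion under metallothionein promoter, UAS reporter; 700 uM final copper sulfate induction, 20 hr, ambient temperature.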
ELG1 repair inh: qHTS screen for small molecules that inhibit ELG1-dependent DNA repair in human embryonic kidney (HEK293T) cells expressing luciferase-tagged ELG1; HEK293T ELG1-luciferase reporter, luminescence, 16 h; DNA damage induced by 5-fluorouridine; Potency, µM (highest dose often 46.1 µM), for inactives: top-dose activity change, negative = inhibition, hits mostly inhibitors; hit rate 2.3% among 330,000; AID 504467, 2011; further: potency means the concentration at half of the fitted maximal effect; nearly all actives have a fitted effect of over 55% in size
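Luminescence from the luciferase reporter, measured 30 min after ONE-Glo reagent at room temperature, was the read-out. Beforehand, 2,000 cells per well were exposed for 16 hr at 37 °C to 5-fluorouridine together with compound or vehicle.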
TDP1 cell CPT: qHTS for Inhibitors of human tyrosyl-DNA phosphodiesterase 1 (TDP1): qHTS in cells in presence of CPT | chicken DT40 Tdp1-/-;hTDP1 cells + 20 nM CPT, ATP luminescence, 48 h | Potency, µM (series often up to 46.2 µM), for the others: top-dose activity change, negative = growth inhibition, hits mostly inhibitors | hit rate 12% among 420,000; further: potency means the concentration at half of the fitted maximal effect; nearly all actives have a fitted effect of over 55% in size
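Chicken DT40 Tdp1-/- cells stably complemented with human TDP1 were seeded at 400 cells/well in medium containing 20 nM camptothecin, exposed to pin-transferred compounds, and grown at 37 °C for at least 48 hr. Viability was read as ATP luminescence.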
An asterisk follows results filed as active; ? = inconclusive; . = no result given; ! = a repeat was not active; [ ] = another dose, or the depositor's remark. Compounds with a hit are over-represented: about 21% of the library has one in this group of screens. Unless noted, the call rests on the fitted dose curve; in most records, active means well fitted curve in the direction sought with a large enough effect; inconclusive means small, poorly fitted or top-dose-only effect, or another doubt; inactive means no such curve, though single readings can be large; an effect the other way counts as inactive or inconclusive. On the % scale 0 is the no-effect control and ±100 the full control effect.

SMILES	IL1B secr inh	DT40 TDP1 no CPT	VP16 counter	RORgamma inh	ELG1 repair inh	TDP1 cell CPT
COC(=O)[C@@]1(Cc2ccccc2)[C@H]2c3cc(C(=O)N(C)C)[nH]c3C[C@H]2CN1C(=O)c1ccccc1	.	.	2.0%	24.3%	.	.
COC(=O)C1=C(c2ccc(F)cc2OCc2ccccc2)C[C@@H]2CC[C@H]1N2C(=O)NCCOc1ccccc1Cl	-5.0	16.4µM*	.	.	-26.8%	20.6µM*
Oc1ccc(Cl)cc1Cl	.	.	2.0%	-13.1%	.	.
COc1cc(NC(=O)c2cccc3c(-c4cccnc4)coc23)cc(OC)c1OC	-77.7*	3.26µM*	.	.	.	3.66µM*
O=C(c1ccc2c(=O)n(Cc3ccc4c(c3)OCO4)c(=S)[nH]c2c1)N1CCC2(CC1)OCCO2	8.2	?	?	12.6µM*	?	23.1µM*
Cc1nn(C)c(C)c1P(=S)(c1c(C)nn(C)c1C)N(C)C	18.1	-13.5%	3.9%	-34.4%	2.9%	-15.9%
[O]=[Cr](=[O])([OH])[O][Cr](=[O])(=[O])[OH]	.	16.8µM*	-3.6%	2.9%[10 µM]	.	?
CCCc1nc2ccccc2c(=O)n1-c1ccccc1OC	5.0	20.6µM*	0.4%	33.1%	0.8%	?
CC1=C(C/C(C)=C/c2ccccc2)/C(=C/CO)[C@@H]2OC(=O)O[C@]2(C)C12CC2	4.2	11.6µM*	.	.	.	8.2µM*
O=[N+]([O-])c1ccc(C(=Nc2ccccc2)N2CC2)cc1	-0.2	14.6µM*	.	.	.	8.2µM*
CC(=O)[C@@]1(O)CC[C@H]2[C@@H]3CCC4=CC(=O)CC[C@]4(C)C3(F)[C@@H](O)C[C@@]21C (stereo partly specified)	.	-13.7%	.	.	.	12.7%
O=c1[nH]c2ccccc2c(=O)n1-c1ccc(Cl)cc1Cl	-8.7	18.4µM*	8.6%	11.8%	?	16.4µM*
CCC(Oc1ccc(Cl)cc1)C(=O)OC1CC2CCC(C1)N2C (stereo unspecified)	.	10.3µM*	.	.	.	13µM*
COc1cc(N)c(Cl)cc1C(=O)NC1CN2CCC1CC2 (stereo unspecified)	.	-17.8%	-6.6%	-1.1%	.	-4.7%
Cc1cccc(Cn2cccc(C(=O)Nc3nnc(C)s3)c2=O)c1	.	-21.9%	.	.	.	-19.3%
Nn1c(Cc2cccc3ccccc23)n[nH]c1=S	-2.9	-20.9%	6.8%	?	-7.1%	-19.8%
CCCCC[C@H]1CCCCC[C@@H](O)C[C@H](O)[C@H](O)/C=C/C(=O)O1	0.0	?	.	.	.	?
CC1CCN(C(=O)c2ncn(C)c2C(=O)N2CCC(C)CC2)CC1	21.7	-4.9%	.	.	?	-7.8%
COc1ccc(Oc2c(C)oc3cc(OC(=O)N4CCOCC4)ccc3c2=O)cc1	17.5	-10.2%	2.7%	13.7%	?	-0.6%
COc1ccc(NC(=O)c2ccccc2SCc2ccccc2)cc1	?	4.61µM*	.	.	.	5.17µM*
CCC(Cl)[N+](=O)[O-] (stereo unspecified)	.	.	-7.3%	2.0%	.	.
C=CCN1CC[C@]23CCCCC2[C@H]1Cc1ccc(O)cc13 (stereo partly specified)	.	.	-3.6%	7.0%[10 µM]	.	.
COc1cc(NS(=O)(=O)c2ccc3c(c2)oc(=O)n3C)cc(OC)c1OC	71.5	9.2µM*	?	?	?	13µM*
CC(C)(C)c1ccc(-c2n[nH]c(=S)n2CCCN2CCOCC2)cc1	15.6	-19.2%	-25.6%	7.94µM*	-4.7%	-25.1%
COC(=O)C1=C(c2ccc(F)cc2OCc2ccccc2)C[C@@H]2CC[C@H]1N2C(=O)NCc1ccc(Br)cc1	-59.7*	14.6µM*	.	.	?	?
SMILES	IL1B secr inh	DT40 TDP1 no CPT	VP16 counter	RORgamma inh	ELG1 repair inh	TDP1 cell CPT
COc1ccc(C(=O)OC2CCN(C)CC2)cc1	16.6	7.0%	-22.9%	12.6µM*	22.7%	9.3%
CC[C@@]1(O)C(=O)OCc2c1cc1n(c2=O)Cc2cc3c(NC(=O)CN)cccc3nc2-1	?	0.411µM*	-19.7%	-41.3%	?	0.231µM*
CCCC(Cn1cncn1)c1ccc(Cl)cc1Cl (stereo unspecified)	.	.	15.0%	-20.0%	.	.
C[C@]12CCC3C(CC[C@H]4C[C@H](O)CC[C@]34C)C1C[C@H](O)[C@H]2O (stereo partly specified)	17.9	-20.7%	.	.	.	-16.1%
CC(=O)N(C1=NCCCS1)c1ccc(Cl)cc1	-12.0	-11.1%	-24.2%	0.4%	?	-22.7%
Cc1ccc(NC(=O)CN2C(=O)CN=C(c3ccccc3)c3cc(Cl)ccc32)cc1	-65.6*	?	-5.3%	-14.2%	7.31µM*	?
CC(=O)OC1C[C@H](O[C@@H]2C(O)C[C@H](O[C@@H]3C(O)C[C@@H](OC4CC[C@]5(C)C(CCC6C5CC(O)[C@@]5(C)C(C7=CC(=O)OC7)CC[C@@]65O)C4)OC3C)OC2C)O[C@H](C)[C@H]1O[C@H]1OC(CO)C(O)C(O)C1O (stereo partly specified)	.	.	-2.2%	-41.0%	.	.
COc1cc2c(cc1OC)[C@@H]1C(=O)c3ccc4oc(C(C)C)cc4c3OC1CO2 (stereo partly specified)	.	0.291µM*	0.316µM*	5.01µM*	.	0.651µM*
CCC12CN3CCN(CC(C3)/C1=N/NC(=O)c1ccncc1)C2	0.0	-4.2%	14.5%	-4.3%	9.6%	1.9%
CC(C)OC(=O)OCOP(=O)(CO[C@H](C)Cn1cnc2c(N)ncnc21)OCOC(=O)OC(C)C	.	10.6µM*!	.	.	.	8.41µM*!
C[C@@H]1CCCCO[C@@H](CN(C)S(=O)(=O)c2ccc(F)cc2)[C@@H](C)CN([C@H](C)CO)C(=O)c2cc(N(C)C)ccc2O1	-16.7	20.6µM*	.	.	.	?
COC(=O)CNC(=O)c1cn(CCC#N)nc1-c1ccc(F)cc1	18.2	6.2%	3.0%[10 µM]	-11.6%	-14.1%	8.0%
